# Assay outcomes from PubChem BioAssay.
# In the library only some 4% were active in any assay of this set; here they are far more common.
# UGM FP inh: inhibitors of M. tuberculosis UDP-galactopyranose mutase; P9WIQ1; purified UGM, fluorescence polarization probe displacement; inhibition, % at 10 µM; hit rate 0.06% among 320,000; AID 504406; in the data active = inhibition above about 10%, passing the limit was not always enough; inconclusive = no clear call, values can overlap the other calls
# RecA intein inh: inhibitors of M. tuberculosis RecA intein splicing. cell-free RecA intein splicing, fluorescence. inhibition, % (no concentration beside the values). hit rate 0.75% among 290,000; in the data active = inhibition above about 30%; inconclusive = no clear call, values can overlap the other calls;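 also: 0% = vehicle wells and 100% = reference inhibitor control wells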
# Mtb FBA inh: inhibitors of M. tuberculosis fructose-bisphosphate aldolase. inhibition, % at 1 µM. purified M. tuberculosis FBA, fluorescence read-out. P9WQA3. hit rate 2.3% among 360,000; in the data active = inhibition above about 27%;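 also: 0% = vehicle and 100% = reference inhibitor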
# Rv3671c inh: inhibitors of M. tuberculosis serine protease Rv3671c; inhibition, % at 5.96 µM; hit rate 0.048% among 320,000; P9WHR9; in the data active = inhibition above about 38%;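 also: extracellular domain of Rv3671c used as enzyme; 0% = enzyme with DMSO and 100% = no enzyme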
# GDH-TPI counter: inhibits GDH-TPI coupling enzymes, artifact for Mtb FBA screen. hit rate 1.2% among 360,000. GDH-TPI coupled enzyme counterscreen, NADH absorbance. AID 588335. inhibition, % at 4.8 µM; in the data active = inhibition above about 30%;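 also: 0% = DMSO wells and 100% = wells lacking the enzyme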
# Mtb bLac sens: beta-lactam sensitization of Mtb H37Rv; M. tuberculosis H37Rv growth with meropenem, percent inhibition; inhibition, % at 25 µM; hit rate 0.27% among 330,000; call rule not given here;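 also: growth measured after seven days incubation then overnight dye step; 0% = bacteria only wells and 100% = bacteria with antibiotic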
# An asterisk follows results filed as active; i = inactive; ? = inconclusive; · = no result shown; + = active, no number; ! = not active in a repeat.
SMILES,UGM FP inh,RecA intein inh,Mtb FBA inh,Rv3671c inh,GDH-TPI counter,Mtb bLac sens
Cc1cccc(-c2nc(C#N)c(N3CCCCCC3)o2)c1,2,0,139*,4,26,11
COc1ccccc1-c1nnc(NC(=O)c2ccc(S(=O)(=O)N(C)C)cc2)o1,-2,2,-2,-20,34*,45
O=C1C2C3C=CC(C3)C2C(=O)N1CNc1ccc(O)cc1 (stereo not drawn),1,62*,·,-11,·,-5
COc1ccc(/C(O)=C2\C(=O)C(=O)N(Cc3ccco3)C2c2cc(OC)ccc2OC)cc1 (stereo not drawn),1,0,0,3,40*,4
Cc1cc(C)c(C#N)c(SCc2[nH]nc3c2C(c2ccc(F)cc2)C(C#N)=C(N)O3)n1 (stereo not drawn),1,32*,0,-4,5,-3
COc1ccc(-c2nn(-c3ccccc3)cc2/C=N/Nc2ccccn2)cc1,-2,1,·,5,·,2
CCOc1ccc(-n2nnnc2SCC(=O)Nc2cccc(O)c2)cc1,-1,-1,-2,4,5,1
Nc1ccc(-c2nc3cc(N)ccc3s2)cc1,1,-17,18,5,15,-5
COc1cc(/C=C2\SC(=O)N(c3ccc(O)cc3)C2=O)cc(OC)c1OC,0,-1,-3,-1,48*,0
CC(C)N1CCC(=NNC(=O)c2ccccc2[N+](=O)[O-])CC1,0,-4,+,2,3,3
O=C(O)c1cnc2[nH]c3ccccc3n2c1=O,0,-3,176*,-1,36*,-7
O=C(c1ccc(N2CCN(C(=O)c3ccccc3)CC2)cc1)c1cccc(F)c1,-1,3,-2,-3,38*,11
COC(=O)c1ccc(C(=S)N2CCOCC2)cc1,-1,-1,4,1,11,-22
CCN1CCN(c2c(C=O)c(Cl)nc3ccc(OC)cc23)CC1,0,-2,1,-3,6,1
CCC(=O)NC(=S)Nc1ccc(NC(=O)c2cc3ccccc3o2)c(OC)c1,0,0,1,-7,32*,-6
Cc1cc(C=O)c(C)n1-c1ccc(N2CCCCC2)c([N+](=O)[O-])c1,-1,6,-2,-4,2,11
Cc1c(Cc2ccccc2)c(=O)oc2cc(OCC(=O)c3ccccc3)ccc12,0,-2,11,-6,-3,-1
CC(Oc1ccc2c(c1)oc(=O)c1ccccc12)C(=O)NCC1CCC(C(=O)O)CC1 (stereo not drawn),-2,-1,129*,-3,15,-1
COc1ccc(CC(=O)NCc2ccccc2)cc1,-1,1,-1,0,-6,4
COc1cccc(C(=O)NNC(=O)Cc2ccc(Cl)cc2)c1,0,0,0,-1,4,-8
Cc1c(C)c2ccc(OC(C)C(=O)NC3CC(C)(C)NC(C)(C)C3)cc2oc1=O (stereo not drawn),-2,-1,123*,-5,12,4
COc1ccc(-c2cc(-c3ccc(OC)cc3)nc(-c3ccc4c(c3)NC(=O)CO4)c2)cc1,1,0,1,-2,32*,97
Cc1ccc(S(=O)(=O)N2CCCCC2)cc1NC(=O)CN1C(=O)CN(C)C1=O,0,-1,-4,4,-11,4
CCOc1cc(/C=C2/NC(=O)N(Cc3ccccc3F)C2=O)ccc1O,0,-5,-2,22,40*,2
CCOC(=O)C(NC(C)=O)(N1CCc2ccccc2C1)C(F)(F)F (stereo not drawn),-1,2,2,7,1,0
SMILES,UGM FP inh,RecA intein inh,Mtb FBA inh,Rv3671c inh,GDH-TPI counter,Mtb bLac sens
C=C(C)C1Cc2cc3ccc(=O)oc3cc2O1 (stereo not drawn),1,1,185*,5,15,0
CC(C)Cc1nc2oc3c(NCC4CCCO4)ncnc3c2c2c1CCC2 (stereo not drawn),0,3,8,1,-5,-6
O=C1C=C(O)c2cccc3cccc1c23,1,-5,-2,-6,31*,6
CC(=O)c1ccc(N2CCN(C(=O)Cn3cnc(S(=O)(=O)N4CCCCC4)c3)CC2)cc1,-1,-2,2,-6,24,1
O=C(N/N=C/c1ccc(Sc2ccccn2)o1)c1cccc([N+](=O)[O-])c1,4,-2,-5,2,25,·
COCCCNC(=O)Cc1c(C)c2cc3c(cc2oc1=O)OC(C)(C)CC3,2,-5,192*,2,11,-2
CCOC(=O)C1CCN(C(=O)c2oc3ccc4c(c3c2C)C(O)CC2(CCCCC2)O4)CC1 (stereo not drawn),-1,1,0,10,-15,12
CS(=O)(=O)n1nc(-c2ccc(Cl)cc2)nc1SCc1ccccc1,-2,4,1,-4,3,31
CCOc1ccc(CNC(=O)CCc2cn(C)c3ccccc23)cc1,-3,3,-2,-2,8,6
COc1ccccc1N1CCN(C(=O)CSc2ncccc2-c2nc3ccccc3[nH]2)CC1,-4,-1,27*,2,6,37
N#C/C(=C/c1ccc(CNS(=O)(=O)c2ccccc2)o1)C(N)=O,0,3,-1,0,37*,5
COc1cc2c(cc1OC)C1=CC(=O)C(=O)N1C(C)(C)C2,-4,-2,5,-43,7,-15
COc1ccc(/C=C(\CC(=O)O)c2nc3ccccc3o2)cc1,3,·,4,-1,14,4
CN(C)c1ccc(/C=N/NC(=O)C(=O)N2CCCCCC2)cc1,1,·,4,-8,36*,-6
Cc1ccc(NC(=O)C2CC(=O)N/C(=N/N=C/c3ccco3)S2)cc1 (stereo not drawn),0,-4,-3,-8,44*,5
O=C(NC1CCCCCCC1)C1c2ccccc2C(=O)N1Cc1ccco1 (stereo not drawn),-3,3,3,-15,2,-4
O=C(N/N=C/c1ccc(-c2ccccc2[N+](=O)[O-])o1)[C@H]1C[C@@H]1c1ccccc1,0,42*,0,-33,1,18
COC(=O)c1scc(C)c1NC(=O)c1cccc(C#N)c1,1,-1,2,-2,-6,1
CCC1(c2ccc(F)cc2)NC(=O)N(CC(=O)N2CCN(C(=O)c3ccco3)CC2)C1=O (stereo not drawn),1,·,-4,0,-4,-13
CNc1oc(/C=C/c2ccccc2)nc1C#N,3,-39,+,-4,38*,2
COc1ccc(-c2cc(=NCCCCCC(=O)O)c3cc(C)ccc3o2)cc1,·,-38,·,·,50*,·
O=C(N/N=C/c1c[nH]c2ccccc12)c1ccn(Cc2ccc(Cl)cc2)n1,0,9,0,5,32*,3
CCN(Cc1ccc(OC)c(F)c1)C(=O)CCl,-1,49*,-1,1,-5,98
COc1ccc(/C=N/Nc2nnc(Cc3ccc(OC)c(OC)c3)c(=O)[nH]2)cc1OC,0,-6,-1,-8,31,2
CCOc1ccccc1-c1ccc(C(=O)NCc2ccccc2)o1,2,11,+,-16,14,44
COc1ccccc1C(=O)Oc1ccc2ccc(=O)oc2c1,0,-87,117*,10,16,4
CN1C(=C2C(=O)OC(C)(C)OC2=O)Sc2ccccc21,0,0,-3,-2,46*,2
COCCCNC(=O)c1ccccc1Oc1ccccc1,-1,3,-1,-4,0,25
CC(C)(C)OC(=O)c1c(N)n(Cc2ccco2)c2nc3ccccc3nc12,2,-10,114*,-55,16,2
